Measured values from PubChem BioAssay AID1347056 (Sanford-Burnham Center for Chemical Genomics, 2019).
Among all 360,000 compounds or so, about 3,600 (1%) were called active. The sample holds actives, similar compounds and a random draw of the others, so the mix is not that of the screen.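 How the source made its calls: active means compounds whose plate-normalised and pattern-corrected inhibition of the luciferase reporter signal at the single screening dose is 50% or more; inactive means the rest.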

Assay: TROY pathway blockers in reporter cells – Q293 LMP1-TROYcd cells, NF-kB luciferase, uHTS, primary screen (AID 1347056)
Conditions: 4 h, at 10 µM, hits give high values

Compound	inhibition
COc1ccc(C(=O)Nc2ccccc2C(=O)N/N=C/c2ccc(O)c(OC)c2)cc1	84.9% (active)
Cc1noc(C)c1COc1cccc(C(=O)Nc2cccnc2)c1	11.8% (inactive)
CCOc1ccc(NC(=O)C2CC(=O)N=C(N)S2)cc1 (configuration not stated)	15.3% (inactive)
CC(=NC1CCN(Cc2ccccc2)CC1)c1c(O)[nH]c(=O)[nH]c1=O	26.3% (inactive)
NC(=O)[C@H]1CC2(CC(c3cccc(NC(=O)[C@H]4CCC(=O)N4)c3)=NO2)CN1C(=O)c1ccccc1C(=O)c1ccccc1 (some centres not stated)	-0.31% (inactive)
CC(=O)N1CCN(S(=O)(=O)c2cccc(C(=O)NC3CCC(C)CC3)c2)CC1 (configuration not stated)	5.64% (inactive)
C/C(=C\c1ccccc1)C1NC(=O)c2c(sc3c2CCCC3)N1 (configuration not stated)	67.6% (active)
CC1=CC=CN2C1=NC(=O)CC2(C)C(=O)N(CC(=O)NC1CCCC1)c1ccccc1C (configuration not stated)	6.68% (inactive)
O=C(O)C1C2C=CC(C2)C1C(=O)N1CCN(CCO)CC1 (configuration not stated)	-8.15% (inactive)
Cc1cccc(C(=O)OC(C)CN2CCN(C)CC2)c1 (configuration not stated)	58% (active)
CC1Cc2ccccc2N1S(=O)(=O)c1c(N)n(C)c(=O)n(C)c1=O (configuration not stated)	0.15% (inactive)
CC1(c2ccccc2)NC(=O)N(CC(=O)Nc2cc(Cl)ccc2N2CCOCC2)C1=O (configuration not stated)	-24.9% (inactive)
CC(=O)c1ccc(NC(=O)C(C)N(C)CC(=O)Nc2ccccc2Cl)cc1 (configuration not stated)	7.44% (inactive)
Cc1ccc(-c2cc(N)on2)cc1	-41.2% (inactive)
COC(=O)c1ccccc1NC(=O)Cn1nc(C(F)(F)F)c2c1CCC2	-27% (inactive)
Cc1ccc(N(C(=O)C(F)(F)F)C(C(=O)NC2CCCCC2)c2ccncc2)cc1C (configuration not stated)	-2.62% (inactive)
COc1cc(/C=C/C(=O)O)cc(S(=O)(=O)Nc2ccccc2C(=O)NCCc2ccccc2)c1OC	-15.9% (inactive)
CN(C(=O)CN1C(=O)S/C(=C\c2ccccc2F)C1=O)C1CCS(=O)(=O)C1 (configuration not stated)	6.08% (inactive)
O=C1/C(=C\Nc2ccccc2)CCN1c1ncccn1	-49.4% (inactive)

Compound	inhibition
COC(=O)CNS(=O)(=O)c1ccc(Cc2ccc(S(=O)(=O)NCC(=O)OC)cc2)cc1	13.7% (inactive)
CCO[C@@H]1OC(C(=O)N2CCOCC2)=C[C@H](C)[C@H]1CCCO	-7.92% (inactive)
Cc1ccc(S(=O)(=O)N2CCCCC2)cc1NC(=O)CCNC(=O)c1ccccc1	-24.1% (inactive)
COc1cccc(NC(=O)C(Sc2nc3ccccc3c(=O)n2CC(C)C)c2ccccc2)c1 (configuration not stated)	-17.8% (inactive)
COc1ccccc1N=Cc1c(O)c2ccccc2oc1=O	68.1% (active)
O=C(Nc1cc(-c2nn(CC(=O)N3CCCCC3)c(=O)c3ccccc23)ccc1N1CCOCC1)c1ccc(Cl)cc1	-10.6% (inactive)
NC(=NC(=O)c1ccccc1)N1CCOCC1	-4.29% (inactive)
CCCc1cc(=O)[nH]c2nnc(SCC(=O)Nc3nnc(SCC)s3)n12	-11.1% (inactive)
CN1C(=O)c2ccc(NC(=O)C3CCCCC3)cc2C1=O	-41% (inactive)
COc1ccccc1C(=O)c1ccccc1C(=O)c1ccccc1	9.22% (inactive)
CSc1ncnc2c1ncn2CC(=O)C1CCC2C3CCC4=CC(=O)CCC4(C)C3CCC12C (configuration not stated)	76.2% (active)
O=[N+]([O-])/C(N=Nc1ccccc1)=N\Nc1ccccc1	-1.58% (inactive)
c1ccc(-c2nnc(SCc3nc4ccccc4[nH]3)o2)cc1	57.9% (active)
O=C(Nc1cccnc1)c1ccc(Cl)cc1[N+](=O)[O-]	-20.1% (inactive)
Cc1ccc(N/C=C/C(=O)c2ccccc2)cc1C	56.6% (active)
Cc1ccc2oc(=O)c3cnn(CC(=O)N(Cc4ccco4)C4CCCCC4)c3c2c1	58.7% (active)
O=C(Nc1ccc2c(c1)OCCO2)c1ccc(Cl)c(S(=O)(=O)N2CCCCC2)c1	54.4% (active)
O=C(Cn1c(NCCO)nc2ccccc21)c1ccc(Cl)cc1Cl	22.3% (inactive)
COC(=O)CNC(=O)c1ccc(OC2CCN(C(=O)C3CC3)CC2)cc1	2.78% (inactive)

Compound	inhibition
COc1ccc2c(c1)c(=Cc1ccc(N(C)C)cc1)c1cc(-c3ccccc3)[n+](C)n12	69.4% (active)
Cc1ccc2c(C)c(C(=O)N3CCN(c4ccncc4)CC3)oc2c1C	5.65% (inactive)
CCCc1cc(=O)[nH]c(SCC(=O)Nc2sc3c(c2C#N)CCCC3)n1	-13.3% (inactive)
O=C1NC(c2ccncc2)Nc2sc3c(c21)CCCC3 (configuration not stated)	-12.2% (inactive)
Cc1ccc(CS(=O)Cc2ccc(C(=O)N3CCOCC3)o2)cc1 (configuration not stated)	-4.44% (inactive)
Cc1ccccc1N1CCN(Cc2nc(Cc3ccccc3F)no2)CC1	-8.4% (inactive)
CCOC(=O)C1CCCN(C(=O)Cn2ncc3c(=O)oc4ccc(C)cc4c32)C1 (configuration not stated)	1.47% (inactive)
CC1CCCCC1NC(=O)Cn1cnc2c1c(=O)n(C)c(=O)n2C (configuration not stated)	-7% (inactive)
O=C(Cn1cnc2ccccc2c1=O)Nc1cccc(S(=O)(=O)N2CCCCC2)c1	6.2% (inactive)
CC(NC(=S)Nc1ccc(OC(F)F)cc1)c1ccc(F)cc1 (configuration not stated)	-5.08% (inactive)
O=C(CSc1nc2[nH]ncc2c(=O)[nH]1)Nc1ccc(F)cc1	-9.77% (inactive)
CCCN(CCC)CCNC(=O)c1cc2c(C)nc3ccccc3c2o1	-8.54% (inactive)
CCOC(=O)N1CCN(C(=O)c2ccc3c(=O)n(CCc4ccc(OC)c(OC)c4)c(=O)[nH]c3c2)CC1	1.87% (inactive)
Cc1ccc(S(=O)(=O)N(C)C)cc1NC(=O)C(C)OC(=O)c1ccc2ccccc2n1 (configuration not stated)	-2.57% (inactive)
Cc1ccc(CN(Cc2cccnc2)C(=S)Nc2cc(Cl)ccc2C)cc1	-0.68% (inactive)
Cc1cccc(-n2c(SCC(N)=O)nc3c(c2=O)C2(CCCCC2)Cc2ccccc2-3)c1	51% (active)
O=C(Cn1cnc2ccccc2c1=O)NCC1COc2ccccc2O1 (configuration not stated)	-4.41% (inactive)
CCOC12CC(C)(C)CC(C)(CC3=C1C(=O)CC(C)(C)C3)C2 (configuration not stated)	8.44% (inactive)
O=C(NCc1ccccc1)c1onc(CSc2ccncc2)c1C(=O)NCc1ccccc1	-21.8% (inactive)
